Experimental findings from PubChem BioAssay (NCI) are described below.

Values joined by “and” are separate entries in the source; they are usually repeats but may differ in a detail not shown here. Equal entries are not always repeated. About 83,000 compounds went through this panel and 20% of them were active in at least one assay; those are over-represented in the sample as a whole.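 Interpretation: 100, growth as untreated; towards 0, rising growth inhibition; 0, no net growth; 0 to -100, cell death. Compounds scoring below 10 were considered active.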 Values without a mark were called inactive. Active and inactive are the calls of the source.

The first test deals with MCF7 breast. Description: NCI-60 one-dose screen, 48 h (100 = growth as untreated, 0 = no growth, -100 = all killed). Conditions: 10 µM. How it is done: Growth inhibition of the MCF7 human tumor cell line is measured as a screen for anti-cancer activity. Cells are grown in 96 well plates and exposed to the test compound for 48 hours. Compounds are tested at a single concentration, which is 10^-5 M for most compounds. The reported endpoint is percent growth (GI% or GIPRCNT), where numbers from 0 - 100% represent growth inhibition, and numbers from -100% - 0 represent cell death. For example, a value of 40 represents 60% growth inhibition. A value of 0 means no net growth occurred over the course of the experiment. A value of -40 indicates 40% of cells at the beginning of the experiment died by the end of the experiment. A value of -100 means all cells are dead at the end of the experiment.
NCI-60 Human Tumor Cell Lines Screen was performed using the standard one-dose NCI protocol, which is described in more detail at https://dtp.cancer.gov/discovery_development/nci-60/default.htm.
Compounds with GIPRCNT values below 10 were considered active. Activity score was based on GIPRCNT using the following formula: […]
Score is 0 for GIPRCNT values of 100 or above, 50 for GIPRCNT values of 0, and 100 for GIPRCNT values of -100.
Regarding `O=c1ccn2c(n1)OC1CC2OC1COC(c1ccccc1)(c1ccccc1)c1ccccc1` (stereo unspecified), the growth was 95.4%.

Take `CS/C(=C\c1ccc(C(=O)c2ccc(C)cc2)n1C)S(C)=O` (stereo unspecified): the growth is 89.6%.

The same test, now with this note: 10 µM unless noted.
On to `O=C(O)c1ccc2c3ccc(C(=O)O)c4c(C(=O)O)ccc(c5ccc(C(=O)O)c1c25)c43`, for which the growth is 93.3%.

For `COc1ccc2oc3c(ccc[n+]3C)c(=O)c2c1`, the growth was 100%.

On to `CC(=O)Oc1cc(C)c(OC(C)=O)c(C)c1C`, for which the growth was 91.3%.

Take `C/C=C(/C(=O)NC(N)=O)C(C)C`: the growth is 94%.

Take `COCCCNC1=C(C#N)C(=O)NC(c2cccs2)S1` (stereo unspecified): the growth was 89.6%.

For `CCOC(=O)c1ccc(N2C(=O)C(Cl)(c3ccccc3)C2c2ccco2)cc1` (stereo unspecified), the growth is 62.4%.

Regarding `O=c1[nH]c(=S)[nH]n1C(=S)n1[nH]c(=S)[nH]c1=O`, the growth is 91.8%.

As for `CC1NC(C)c2ccc3ccccc3c2O1` (stereo unspecified), the growth is 92%.

On to `C(=N\OCCc1ccccc1)/c1ccccn1`, for which the growth is 92.9% and 105%.

Turning to `Clc1ccc2sc(-c3ccccc3)nc2c1`, the growth is 61.2%.

In the case of `CCN(CC)C(CC(=O)c1ccccc1)C(=O)c1ccccc1` (stereo unspecified), the growth is 53.2%.

Regarding `Oc1ccc(O)c(-c2ccccc2)c1`, the growth is 39.5%.

In the case of `CN(C)CC(CN(C)C)C(O)c1ccccc1` (stereo unspecified), the growth was 98.5%.

As for `N#Cc1c(N)nc2c(c(-c3ccc(Cl)cc3)nn2-c2ccccc2)c1C#N`, the growth was 97.1% [100 µM].

`O=C1C(=O)c2ccccc2C(O)=C1CC=C(Cl)Cl`: the growth is 37.9% and 44.7%.

As to `C(#CCN1CCOCC1)CCCN1CCOCC1`, the growth is 91.9% and 99.5%.

Take `Cc1cc(=NO)cc(C)n1O`: the growth is 87.6%.

As for `CSc1nc(N)c(N)c(N)n1`, the growth is 105%.

Take `COc1cc(Cl)ccc1C`: the growth was 56.8%.

As to `CC1=CC(=O)c2cccc(NC3=NCCO3)c21`, the growth was 98.6%.

As to `ON=C(C1CCCCC1)C1CCCCC1`, the growth is 93.3%.

For the compound `CS(=O)(=O)OCC1NC(=O)C(COS(C)(=O)=O)NC1=O` (stereo unspecified), the growth was 93% and 85%.

For the compound `CC(C)(C)C1CCC(=NO)CC1` (stereo unspecified), the growth is 83.9%.

Turning to `COc1ccc(C(=O)C(O)c2ccc(OC)cc2)cc1` (stereo unspecified), the growth is 96.7% and 98.1%.

Turning to `COC(=O)c1nc(N)nc(C(=O)OC)c1C(=O)c1ccc(F)cc1`, the growth was 97.1%.

With `CC(C)(C)OC(=O)CC1(O)CCCCC1`, the growth is 101%.

In the case of `CC1(CO)CCCC1NCCNC1CCCC1(C)CO` (stereo unspecified), the growth was 94% and 95.3%.

As for `CCCC(=O)Oc1ccc2ccccc2c1`, the growth was 101%.

In the case of `COC(=O)c1cc(C(=O)OC)cc([N+](=O)[O-])c1`, the growth is 98%.

As for `CC(=O)C[n+]1ccccc1Sc1ccc(Cl)cc1`, the growth is 65%.

As to `O=C(O)C(Cc1ccc(OS(=O)(=O)Cc2ccccc2)cc1)NS(=O)(=O)Cc1ccccc1` (stereo unspecified), the growth was 91.4% and 98.4%.

As to `O=c1[nH]c(=O)c2[nH]c(=O)[nH]c2[nH]1`, the growth was 92.1%.

Regarding `O=[N+]([O-])c1ccc(NC2CCCCC2)nc1`, the growth is 110% and 102%.

Take `O=C1c2ccccc2C(c2ccccc2)C1c1ccccc1` (stereo unspecified): the growth is 69.3%.

As for `COC(=O)c1nc(=S)[nH]c(C(=O)OC)c1C(=O)c1ccccc1`, the growth was 94.2%.

Consider `CCNC1=CC(=O)c2ncccc2C1=O`, for which the growth was -13.2% (active).

For the compound `COc1ccc(-n2[nH]c3c(cnc4ccccc43)c2=O)cc1`, the growth is 98.8% and 93.1%.

The same test, now with this note: 100 µM.
In the case of `O=c1ccn2c(n1)OC1CC2OC1COC(c1ccccc1)(c1ccccc1)c1ccccc1` (stereo unspecified), the growth was 46.7%.

In the case of `CS/C(=C\c1ccc(C(=O)c2ccc(C)cc2)n1C)S(C)=O` (stereo unspecified), the growth is 70.7%.
